In ChEMBL document CHEMBL3988442, “University of Dundee, Small-Polar-MMV Screening Library” (2021) one finds Percent Effect data, which are given here for twelve compounds.

Set-up in all cases: scale not given: direction of the effect not stated beside the values
Assay [1] deals with Protein translocase subunit SecA (Escherichia coli (strain K12)) (UniProt P10408). As to the kind of experiment: Assay to Identify E. coli SecA ATPase Inhibitors. The conditions noted are these: 30 µM. The class given is functional.
Chain of Protein translocase subunit SecA (Escherichia coli (strain K12)) (P10408 whole entry): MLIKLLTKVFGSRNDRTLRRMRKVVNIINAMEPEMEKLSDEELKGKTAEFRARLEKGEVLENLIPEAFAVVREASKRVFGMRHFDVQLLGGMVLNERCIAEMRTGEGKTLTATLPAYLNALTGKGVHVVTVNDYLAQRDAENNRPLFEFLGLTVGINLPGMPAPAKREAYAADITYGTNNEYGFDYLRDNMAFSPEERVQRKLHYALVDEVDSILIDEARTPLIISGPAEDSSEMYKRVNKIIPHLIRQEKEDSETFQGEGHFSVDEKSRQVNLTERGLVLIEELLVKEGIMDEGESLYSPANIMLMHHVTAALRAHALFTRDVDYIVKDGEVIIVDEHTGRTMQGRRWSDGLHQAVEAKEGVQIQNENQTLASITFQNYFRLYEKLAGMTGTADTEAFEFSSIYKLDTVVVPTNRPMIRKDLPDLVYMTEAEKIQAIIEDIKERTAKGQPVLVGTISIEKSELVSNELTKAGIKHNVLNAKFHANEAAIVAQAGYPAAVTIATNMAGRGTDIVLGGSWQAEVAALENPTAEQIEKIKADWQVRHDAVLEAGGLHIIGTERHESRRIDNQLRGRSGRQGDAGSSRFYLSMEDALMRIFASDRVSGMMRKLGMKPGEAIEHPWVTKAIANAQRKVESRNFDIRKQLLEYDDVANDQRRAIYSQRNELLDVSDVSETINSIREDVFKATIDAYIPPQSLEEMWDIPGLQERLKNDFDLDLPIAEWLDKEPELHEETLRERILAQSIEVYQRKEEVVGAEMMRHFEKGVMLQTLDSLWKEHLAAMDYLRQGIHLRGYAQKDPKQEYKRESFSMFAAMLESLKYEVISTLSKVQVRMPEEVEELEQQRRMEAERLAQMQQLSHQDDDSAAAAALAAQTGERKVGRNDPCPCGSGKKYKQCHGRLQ
Assay [2] addresses T1, Ubiquitin-activating enzyme e1, putative (Leishmania donovani (strain BPK282A1)) (UniProt E9BSI1).
T1 sequence (whole entry): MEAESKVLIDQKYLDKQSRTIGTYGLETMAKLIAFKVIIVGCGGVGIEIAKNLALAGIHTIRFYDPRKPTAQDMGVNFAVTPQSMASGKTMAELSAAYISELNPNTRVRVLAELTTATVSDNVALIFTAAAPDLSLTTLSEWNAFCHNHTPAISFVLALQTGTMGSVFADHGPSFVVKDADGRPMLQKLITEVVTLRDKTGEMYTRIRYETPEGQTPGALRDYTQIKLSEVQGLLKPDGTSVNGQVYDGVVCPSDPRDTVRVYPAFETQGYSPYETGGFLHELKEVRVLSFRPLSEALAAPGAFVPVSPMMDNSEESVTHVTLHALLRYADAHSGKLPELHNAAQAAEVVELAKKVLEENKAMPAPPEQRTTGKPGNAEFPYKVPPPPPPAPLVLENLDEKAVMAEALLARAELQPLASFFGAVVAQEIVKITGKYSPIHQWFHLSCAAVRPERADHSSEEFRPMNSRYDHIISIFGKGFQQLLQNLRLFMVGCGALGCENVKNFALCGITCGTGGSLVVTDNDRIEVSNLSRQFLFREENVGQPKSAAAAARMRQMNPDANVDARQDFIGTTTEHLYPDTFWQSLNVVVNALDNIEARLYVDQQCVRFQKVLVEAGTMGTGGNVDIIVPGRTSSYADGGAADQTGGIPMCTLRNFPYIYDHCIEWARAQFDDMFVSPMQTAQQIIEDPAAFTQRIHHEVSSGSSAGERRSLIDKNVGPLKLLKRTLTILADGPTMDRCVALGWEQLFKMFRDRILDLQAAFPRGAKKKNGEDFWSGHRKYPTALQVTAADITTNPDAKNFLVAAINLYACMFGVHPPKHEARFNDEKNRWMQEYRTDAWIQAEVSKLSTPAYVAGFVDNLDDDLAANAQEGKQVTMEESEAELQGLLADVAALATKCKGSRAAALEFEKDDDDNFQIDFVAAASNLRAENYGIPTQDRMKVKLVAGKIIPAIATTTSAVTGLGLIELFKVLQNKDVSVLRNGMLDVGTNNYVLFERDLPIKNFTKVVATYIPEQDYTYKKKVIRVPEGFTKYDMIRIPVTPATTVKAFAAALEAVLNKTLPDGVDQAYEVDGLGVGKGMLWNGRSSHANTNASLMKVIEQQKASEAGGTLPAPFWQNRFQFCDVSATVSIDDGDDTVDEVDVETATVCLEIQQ
As to the kind of experiment: Leishmania donovani Ubiquitin Activating Enzyme (LdE1). The class given is functional. The conditions noted are these: 30 µM.

Assay [3] addresses Sialic acid-binding Ig-like lectin 9 (Homo sapiens) (UniProt Q9Y336). The assay can be described thus: Hs-Siglec9 ALPHAscreen SOP 20170721. Particulars: 10 µM. In general terms: Bead proximity is the source of the signal in Alpha formats.
For another assay, the system named is Trypanosoma cruzi. As to the kind of experiment: Trypanosoma cruzi phosphomannomutase and mannose-1-phosphate guanylyltransferase assay. The class given is functional. Particulars: 10 µM.
In assay [4] the target is T2, Arginase-2, mitochondrial (Homo sapiens) (UniProt P78540).
T2 sequence (whole entry): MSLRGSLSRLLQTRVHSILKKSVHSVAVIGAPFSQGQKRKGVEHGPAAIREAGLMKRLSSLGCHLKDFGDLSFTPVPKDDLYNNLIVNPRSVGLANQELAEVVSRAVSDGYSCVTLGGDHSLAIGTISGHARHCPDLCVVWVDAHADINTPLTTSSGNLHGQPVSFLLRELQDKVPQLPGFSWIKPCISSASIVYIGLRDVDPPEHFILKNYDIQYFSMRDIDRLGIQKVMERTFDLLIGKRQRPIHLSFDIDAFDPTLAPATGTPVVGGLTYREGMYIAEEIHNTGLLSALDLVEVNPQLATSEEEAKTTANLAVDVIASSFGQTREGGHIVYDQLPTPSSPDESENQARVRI
As to the kind of experiment: in vitro enzyme assay to detect the production of urea directly proportional to the activity of Arginase II. Also: in the data most compounds retested in dose-response had high values. The conditions noted are these: 33.3 µM. It counts as functional.

Assay [5] has as its target T3, Proteasome subunit beta (Trypanosoma cruzi) (UniProt O96673).
T3 sequence (whole entry): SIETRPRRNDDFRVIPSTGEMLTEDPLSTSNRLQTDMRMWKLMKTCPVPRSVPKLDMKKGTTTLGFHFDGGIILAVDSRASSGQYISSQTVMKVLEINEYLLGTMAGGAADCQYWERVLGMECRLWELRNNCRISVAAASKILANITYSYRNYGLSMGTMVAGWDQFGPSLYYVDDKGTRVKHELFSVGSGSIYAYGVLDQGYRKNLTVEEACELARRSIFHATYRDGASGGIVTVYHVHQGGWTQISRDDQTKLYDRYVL
The assay can be described thus: Trypanosoma cruzi proteasome chymotrypsin-like activity (TcProtChymo) assay. Also: in the data most compounds retested in dose-response had high values. The class given is functional. The conditions noted are these: 9.37 µM.

The species named for the next assay is Homo sapiens. As to the kind of experiment: To identify inhibition of the IFN signalling (Jak-Stat) pathway via expression of an eGFP reporter gene under the control of an IFN-stimulated response element (ISRE) containing MxA promoter. The class given is functional. The conditions noted are these: 30 µM. A general note: Reporter assays use an easily measured gene product as a stand-in for the process of interest.

Assay [6] concerns the target T4, Tyrosyl-tRNA synthetase, putative (Trypanosoma cruzi (strain CL Brener)) (UniProt Q4DSP6).
T4 sequence (whole entry): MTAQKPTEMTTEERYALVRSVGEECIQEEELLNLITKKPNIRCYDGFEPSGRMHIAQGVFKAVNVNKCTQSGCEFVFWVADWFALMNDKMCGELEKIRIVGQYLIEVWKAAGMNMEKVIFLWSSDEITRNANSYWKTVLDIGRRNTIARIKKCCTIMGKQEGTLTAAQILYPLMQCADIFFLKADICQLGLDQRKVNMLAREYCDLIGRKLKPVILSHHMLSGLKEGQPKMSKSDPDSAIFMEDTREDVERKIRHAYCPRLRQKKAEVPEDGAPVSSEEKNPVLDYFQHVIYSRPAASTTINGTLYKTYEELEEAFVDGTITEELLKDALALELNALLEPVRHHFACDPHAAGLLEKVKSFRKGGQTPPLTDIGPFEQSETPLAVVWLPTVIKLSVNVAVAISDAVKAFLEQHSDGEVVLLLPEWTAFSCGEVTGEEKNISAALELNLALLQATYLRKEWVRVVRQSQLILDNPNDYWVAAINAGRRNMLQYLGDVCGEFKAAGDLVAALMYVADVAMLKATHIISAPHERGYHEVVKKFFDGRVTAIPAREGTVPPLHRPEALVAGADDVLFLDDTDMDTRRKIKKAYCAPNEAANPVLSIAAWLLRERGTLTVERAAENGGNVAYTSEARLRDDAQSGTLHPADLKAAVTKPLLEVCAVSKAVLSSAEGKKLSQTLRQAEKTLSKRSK
As to the kind of experiment: Trypanosoma cruzi tyrosyl tRNA synthetase (TcYRS) _High Tyrosine SOP. Also: in the data most compounds retested in dose-response had high values. The class given is functional. The conditions noted are these: 30 µM.

The target in assay [7] is T4, Tyrosyl-tRNA synthetase, putative (Trypanosoma cruzi (strain CL Brener)). The assay can be described thus: Trypanosoma cruzi tyrosyl tRNA synthetase (TcYRS) SOP. It counts as functional. The conditions noted are these: 30 µM.
Assay [8] addresses Chromo domain-containing protein 1 (Saccharomyces cerevisiae (strain ATCC 204508 / S288c) (Baker's yeast)) (UniProt P32657). The assay can be described thus: ScCHD-1 Enzyme Inhibition Assay. Also: in the data most compounds retested in dose-response had high values. The class given is functional. Particulars: 30 µM.

For part of these data: Potency and affinity values are given separately.

Chain of Sialic acid-binding Ig-like lectin 9 (Homo sapiens) (Q9Y336 whole entry): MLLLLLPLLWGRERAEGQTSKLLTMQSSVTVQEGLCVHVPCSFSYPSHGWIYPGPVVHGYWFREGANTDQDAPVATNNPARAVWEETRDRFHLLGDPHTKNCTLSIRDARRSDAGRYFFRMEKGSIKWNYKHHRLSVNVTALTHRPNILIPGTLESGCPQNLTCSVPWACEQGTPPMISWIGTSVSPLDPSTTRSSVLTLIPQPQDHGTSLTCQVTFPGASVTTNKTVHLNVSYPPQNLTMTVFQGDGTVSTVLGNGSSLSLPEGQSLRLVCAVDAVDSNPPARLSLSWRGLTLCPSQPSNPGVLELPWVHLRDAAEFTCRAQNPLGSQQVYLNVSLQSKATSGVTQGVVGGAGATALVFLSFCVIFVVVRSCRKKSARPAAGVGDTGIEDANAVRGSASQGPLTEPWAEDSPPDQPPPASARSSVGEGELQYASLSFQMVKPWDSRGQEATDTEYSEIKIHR
Chain of Chromo domain-containing protein 1 (Saccharomyces cerevisiae (strain ATCC 204508 / S288c) (Baker's yeast)) (P32657 whole entry, the tested form may be a part): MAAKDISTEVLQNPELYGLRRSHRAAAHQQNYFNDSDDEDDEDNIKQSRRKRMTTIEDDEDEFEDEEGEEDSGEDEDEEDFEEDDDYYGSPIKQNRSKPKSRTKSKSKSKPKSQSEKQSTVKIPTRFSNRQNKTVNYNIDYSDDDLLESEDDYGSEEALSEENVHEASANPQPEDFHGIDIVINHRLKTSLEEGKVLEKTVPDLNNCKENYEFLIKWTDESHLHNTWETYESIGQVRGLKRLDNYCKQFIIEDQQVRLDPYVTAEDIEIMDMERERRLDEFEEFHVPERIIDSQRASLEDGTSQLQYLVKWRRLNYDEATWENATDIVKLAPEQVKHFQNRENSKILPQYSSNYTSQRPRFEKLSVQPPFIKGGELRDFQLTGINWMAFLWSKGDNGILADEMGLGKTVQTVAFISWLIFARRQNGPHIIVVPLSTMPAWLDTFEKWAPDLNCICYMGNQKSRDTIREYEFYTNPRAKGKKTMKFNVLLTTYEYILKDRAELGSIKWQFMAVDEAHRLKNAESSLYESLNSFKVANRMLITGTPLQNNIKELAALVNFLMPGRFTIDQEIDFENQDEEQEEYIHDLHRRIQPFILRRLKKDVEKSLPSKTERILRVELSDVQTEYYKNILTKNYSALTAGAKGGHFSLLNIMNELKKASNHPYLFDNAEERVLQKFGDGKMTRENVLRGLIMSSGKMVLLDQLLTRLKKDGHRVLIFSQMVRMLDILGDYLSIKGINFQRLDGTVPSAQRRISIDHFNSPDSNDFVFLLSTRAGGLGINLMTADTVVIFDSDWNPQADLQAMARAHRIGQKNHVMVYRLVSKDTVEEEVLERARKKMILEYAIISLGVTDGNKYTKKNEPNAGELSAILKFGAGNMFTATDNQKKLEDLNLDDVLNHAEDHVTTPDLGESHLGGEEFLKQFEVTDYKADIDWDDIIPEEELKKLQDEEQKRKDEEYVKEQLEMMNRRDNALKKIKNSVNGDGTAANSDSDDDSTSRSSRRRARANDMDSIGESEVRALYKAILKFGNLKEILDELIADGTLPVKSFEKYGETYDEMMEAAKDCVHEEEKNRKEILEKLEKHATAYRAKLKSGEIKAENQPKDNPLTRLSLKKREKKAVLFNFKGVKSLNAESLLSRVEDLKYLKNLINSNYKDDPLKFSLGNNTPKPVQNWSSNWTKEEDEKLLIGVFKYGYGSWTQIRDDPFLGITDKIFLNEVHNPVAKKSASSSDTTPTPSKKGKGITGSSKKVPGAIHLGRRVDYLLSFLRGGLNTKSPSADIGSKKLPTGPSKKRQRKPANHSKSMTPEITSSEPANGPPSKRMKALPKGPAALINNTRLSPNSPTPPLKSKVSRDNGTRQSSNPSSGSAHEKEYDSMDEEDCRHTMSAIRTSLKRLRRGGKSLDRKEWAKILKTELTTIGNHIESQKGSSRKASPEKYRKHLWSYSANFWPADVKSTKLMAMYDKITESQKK

Turning to `CC(C)CCC(=O)NC(C)c1nnc2n1CCCCC2` (stereo not given), the Percent Effect in assay [1] was -1.02%; in assay [2], 10.4%; in assay [3] it was 4.23%; with Trypanosoma cruzi it was 2.42%; in assay [4], -0.205%; in [5], 6.84%. The Percent Effect was -5.87% in the assay filed under Homo sapiens, 2.94% in [6], 7.06% in assay [7] and -9.02% in assay [8].

Take `CN(C)c1cc(C(=O)N2CCCC(n3cccn3)C2)ccn1` (stereo not given): the Percent Effect in assay [1] is -2.71%; in assay [2], 5.13%; in assay [3], 3.76%; with Trypanosoma cruzi it was 1.97%; in [4], 3.69%; in assay [5], 2.47%. Also, the Percent Effect in the assay listed under Homo sapiens was 18.3%; in assay [6], -4.31%; in [7] it was 18.1%; in [8], -3.29%.

With `CN(C)S(=O)(=O)N1CCN(c2ccnc(N3CCCC3)n2)CC1`, the Percent Effect is -3.6% in assay [1]; -2.7% in [2]; -0.53% in assay [3]; 3.01% in the assay with Trypanosoma cruzi; -1.75% in assay [4]; 8.39% in assay [5]. Also, the Percent Effect in the assay listed under Homo sapiens is -13.3%; in assay [6], 3.72%; in assay [7] it was 4.88%; in [8] it was -0.866%.

On to `CN(C)CCN1CCC2(CCN(C(=O)c3ccc(F)cc3)CC2)C1=O`, for which the Percent Effect in assay [1] was -1.6%; in assay [2] it was 14.3%; in assay [3] it was -0.427%; in the assay on Trypanosoma cruzi, -5.44%; in assay [4] it was 2.28%; in assay [5] it was 16.7%. Moreover, the Percent Effect in the assay listed under Homo sapiens is 12.2%; in assay [6] it was 10.6%; in [7], 12.5%; in assay [8], -6.97%.

Regarding `COc1ccc(C[C@H]2CN(C(=O)CN(C)C)CC[C@H]2OC)cc1`, the Percent Effect in [1] was -1.58%; in assay [2], 14.3%; in [3], 1.4%; in the assay on Trypanosoma cruzi, 0.563%; in [4], 0%; in assay [5], -4.21%. In addition, the Percent Effect in the assay filed under Homo sapiens is 5.12%; in [6], -8.7%; in assay [7], 10%; in assay [8] it was -0.592%.

As to `Cc1ccc(C(=O)N2CCC3(CC2)CCN(CCN(C)C)C3=O)cn1`, the Percent Effect was -3.6% in assay [1]; 6.49% in assay [2]; -4.15% in assay [3]; -1.31% in the assay with Trypanosoma cruzi; -0.457% in assay [4]; 6.44% in [5]. In addition, the Percent Effect in the assay filed under Homo sapiens is 11.3%; in assay [6] it was 7.73%; in assay [7], 7.5%; in assay [8], -6.63%.

On to `O=C(c1cccs1)N1CC[C@H](O)[C@@H]1Cc1ccccc1`, for which the Percent Effect was -8.07% in assay [1]; 9.09% in [2]; 8.03% in assay [3]; -0.563% in the assay on Trypanosoma cruzi; 0.457% in assay [4]; 0.601% in assay [5]. Moreover, the Percent Effect in the assay filed under Homo sapiens was 23.5%; in assay [6] it was 0.966%; in [7], 7.5%; in assay [8] it was -9.97%.

For the compound `CC(=O)N(Cc1ncc(C)o1)C1CCN(CCCc2cnn(C)c2)C1` (stereo not given), the Percent Effect was -1.84% in [1]; 18.7% in [2]; -5.35% in assay [3]; 1.41% in the assay with Trypanosoma cruzi; -3.99% in [4]; 26.2% in [5]. Also, the Percent Effect is 2.97% in the assay listed under Homo sapiens, 4.74% in [6], 12.8% in assay [7] and -12.6% in assay [8].

Turning to `CCn1cnnc1CNC(=O)N1CCOCC1`, the Percent Effect is -3.29% in assay [1]; 0% in assay [2]; 6.4% in [3]; -3.41% in the assay on Trypanosoma cruzi; 2.66% in [4]; 2.97% in assay [5]. The Percent Effect in the assay listed under Homo sapiens is -3.83%; in assay [6], 2.63%; in assay [7], 0%; in assay [8], -2.64%.

With `CCc1nccn1C1CCCN(C(=O)c2csc(COC)n2)C1` (stereo not given), the Percent Effect in [1] is -5.68%; in [2] it was 10.4%; in assay [3] it was 12.8%; in the assay with Trypanosoma cruzi, -5.78%; in assay [4], -1.43%; in assay [5] it was 7.89%. The Percent Effect in the assay listed under Homo sapiens is 13.9%; in [6], 4.9%; in assay [7], 9.41%; in [8], -5.76%.

For `O=C(CCN1CCCN(c2nccs2)CC1)NCC1CCCCC1`, the Percent Effect is -2.39% in assay [1]; 5.33% in assay [2]; 1.99% in [3]; -3.61% in the assay with Trypanosoma cruzi; 0% in [4]; 9.41% in assay [5]. For the same compound, the Percent Effect is 3.1% in the assay listed under Homo sapiens, 6.84% in [6], 7.69% in assay [7] and -5.72% in assay [8].

Regarding `CCn1ccnc1CN1CCCN(C(=O)c2cccn2C)CC1`, the Percent Effect in assay [1] was -5.36%; in [2] it was 12.8%; in [3] it was -19.1%; with Trypanosoma cruzi it was 14%; in [4], -2.46%; in assay [5], 8.79%. Also, the Percent Effect in the assay filed under Homo sapiens worked out at 4.83%; in assay [6], 2.39%; in assay [7], 20.5%; in [8], 31.3%.
